What all share (assay): DAPPL (digital affinity profiling via proximity ligation, sequencing); 10 mM Tris-HCl pH 7.5, 50 mM NaCl, 1 mM DTT, 4% glycerol, room temperature, 30 min; GST-TFs on glutathione beads, 16-mer random dsDNA library, 0.1% formaldehyde crosslink after washing; high values mean tight binding
One test has as its target T1, FEV (Homo sapiens, UniProt Q99581 1-238).
T1 sequence: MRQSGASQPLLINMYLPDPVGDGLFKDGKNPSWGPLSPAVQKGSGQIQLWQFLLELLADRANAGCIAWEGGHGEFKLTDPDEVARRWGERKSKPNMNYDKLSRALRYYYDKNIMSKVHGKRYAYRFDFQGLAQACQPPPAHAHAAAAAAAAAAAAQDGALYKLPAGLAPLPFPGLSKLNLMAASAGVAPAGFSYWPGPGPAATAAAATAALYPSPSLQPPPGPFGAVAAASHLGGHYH
To be noted: protein: recombinant; tags: N-terminal GST; dsDNA, one strand shown. Put shortly:
(§1)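 A tag-only sample was pooled with DNA-barcoded human transcription factors that had been expressed in yeast as GST fusions and captured on glutathione beads. The pools were incubated for 30 min at room temperature with 200 nmole of a random double-stranded 16-mer DNA library in Tris/NaCl/DTT/glycerol buffer, then washed, crosslinked with 0.1% formaldehyde, proximity-ligated (BsaI/T4 ligase, 1 h, 37 °C), PCR-amplified and sequenced on an Illumina NextSeq500. Binding signal is each hexamer's read frequency for a factor divided by its frequency for the tag-only sample.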

For the next test, the target named is ETV5 (Homo sapiens, UniProt P41161 1-510). The conditions noted are these: protein: recombinant; tags: N-terminal GST; dsDNA, one strand shown. Put shortly: as §1
ETV5, sequence (P41161 whole entry): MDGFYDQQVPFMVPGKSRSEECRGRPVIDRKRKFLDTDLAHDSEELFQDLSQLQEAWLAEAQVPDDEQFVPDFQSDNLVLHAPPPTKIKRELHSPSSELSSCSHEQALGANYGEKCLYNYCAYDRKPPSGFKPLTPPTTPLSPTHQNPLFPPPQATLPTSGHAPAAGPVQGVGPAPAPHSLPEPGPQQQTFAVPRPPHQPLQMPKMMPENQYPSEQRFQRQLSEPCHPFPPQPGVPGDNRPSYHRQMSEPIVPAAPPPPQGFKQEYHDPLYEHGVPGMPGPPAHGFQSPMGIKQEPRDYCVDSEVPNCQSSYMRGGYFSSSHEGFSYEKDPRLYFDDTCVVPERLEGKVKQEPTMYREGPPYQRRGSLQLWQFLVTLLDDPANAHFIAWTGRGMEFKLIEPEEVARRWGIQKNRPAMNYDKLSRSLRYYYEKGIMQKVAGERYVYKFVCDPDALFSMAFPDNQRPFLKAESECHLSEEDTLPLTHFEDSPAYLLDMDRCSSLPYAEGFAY
A further test addresses HSF1 (Homo sapiens, UniProt Q00613 1-529). To be noted: protein: recombinant; tags: N-terminal GST; chain copies: 3; dsDNA, one strand shown. Put shortly:
as §1

The target of a further test is T2, SPIC (Homo sapiens, UniProt Q8N5J4 1-248).
T2 sequence: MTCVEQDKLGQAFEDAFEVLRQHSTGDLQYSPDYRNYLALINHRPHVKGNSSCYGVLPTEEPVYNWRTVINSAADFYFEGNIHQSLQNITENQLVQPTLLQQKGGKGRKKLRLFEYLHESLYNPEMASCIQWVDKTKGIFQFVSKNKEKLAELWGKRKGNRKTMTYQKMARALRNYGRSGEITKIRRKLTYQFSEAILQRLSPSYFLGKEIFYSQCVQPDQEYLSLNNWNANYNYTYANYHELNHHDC
To be noted: protein: recombinant; tags: N-terminal GST; dsDNA, one strand shown. Put shortly:
as §1

Another test concerns the target ELF4 (Homo sapiens, UniProt Q99607 1-663). To be noted: protein: recombinant; tags: N-terminal GST; dsDNA, one strand shown. Put shortly:
as §1

A further test deals with T3, ELK4 (Homo sapiens, UniProt P28324-2 1-405).
T3 sequence: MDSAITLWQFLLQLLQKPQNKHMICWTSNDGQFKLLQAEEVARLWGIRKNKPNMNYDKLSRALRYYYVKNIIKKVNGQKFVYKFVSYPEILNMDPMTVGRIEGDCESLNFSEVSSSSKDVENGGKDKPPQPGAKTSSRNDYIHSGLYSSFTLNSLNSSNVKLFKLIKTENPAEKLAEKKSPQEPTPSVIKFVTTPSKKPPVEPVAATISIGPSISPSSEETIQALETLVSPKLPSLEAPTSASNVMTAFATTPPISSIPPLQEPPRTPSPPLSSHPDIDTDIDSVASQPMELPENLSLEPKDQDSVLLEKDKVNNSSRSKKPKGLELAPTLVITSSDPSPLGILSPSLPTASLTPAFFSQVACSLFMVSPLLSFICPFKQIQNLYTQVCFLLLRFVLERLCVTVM
The conditions noted are these: protein: recombinant; tags: N-terminal GST; dsDNA, one strand shown. Put shortly: as §1

Another test has as its target T4, ETV2 (Homo sapiens, UniProt O00321 1-342).
T4 sequence: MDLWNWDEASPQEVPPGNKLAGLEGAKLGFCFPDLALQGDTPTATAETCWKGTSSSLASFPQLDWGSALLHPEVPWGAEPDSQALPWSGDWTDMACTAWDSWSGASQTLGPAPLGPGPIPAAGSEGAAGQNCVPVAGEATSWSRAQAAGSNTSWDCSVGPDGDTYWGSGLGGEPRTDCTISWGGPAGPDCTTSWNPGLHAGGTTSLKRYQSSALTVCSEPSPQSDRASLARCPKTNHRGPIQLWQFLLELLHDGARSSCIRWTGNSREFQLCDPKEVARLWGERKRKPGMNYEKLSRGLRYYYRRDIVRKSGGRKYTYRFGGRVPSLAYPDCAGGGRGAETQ
The conditions noted are these: protein: recombinant; tags: N-terminal GST; dsDNA, one strand shown. Put shortly:
as §1

The target in another test is T5, ELF3 (Homo sapiens, UniProt P78545 1-371).
T5 sequence: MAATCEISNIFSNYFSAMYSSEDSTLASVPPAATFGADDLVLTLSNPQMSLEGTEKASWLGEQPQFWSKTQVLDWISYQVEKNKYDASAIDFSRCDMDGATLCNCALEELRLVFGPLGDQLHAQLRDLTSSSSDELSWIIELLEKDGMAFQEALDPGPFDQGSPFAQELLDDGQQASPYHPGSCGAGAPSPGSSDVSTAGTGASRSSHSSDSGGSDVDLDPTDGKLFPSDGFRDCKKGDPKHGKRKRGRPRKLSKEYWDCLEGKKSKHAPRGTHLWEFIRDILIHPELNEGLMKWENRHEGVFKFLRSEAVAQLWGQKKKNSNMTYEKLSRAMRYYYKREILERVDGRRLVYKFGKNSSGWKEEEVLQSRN
To be noted: protein: recombinant; tags: N-terminal GST; dsDNA, one strand shown. In outline:
as §1

Another test concerns the target CRX (Homo sapiens, UniProt O43186 1-299). The conditions noted are these: protein: recombinant; tags: N-terminal GST; dsDNA, one strand shown. Put shortly: as §1
Another test concerns the target ETV1 (Homo sapiens, UniProt P50549 1-477). The conditions noted are these: protein: recombinant; tags: N-terminal GST; dsDNA, one strand shown. In outline: as §1

ELF4, sequence (Q99607 whole entry): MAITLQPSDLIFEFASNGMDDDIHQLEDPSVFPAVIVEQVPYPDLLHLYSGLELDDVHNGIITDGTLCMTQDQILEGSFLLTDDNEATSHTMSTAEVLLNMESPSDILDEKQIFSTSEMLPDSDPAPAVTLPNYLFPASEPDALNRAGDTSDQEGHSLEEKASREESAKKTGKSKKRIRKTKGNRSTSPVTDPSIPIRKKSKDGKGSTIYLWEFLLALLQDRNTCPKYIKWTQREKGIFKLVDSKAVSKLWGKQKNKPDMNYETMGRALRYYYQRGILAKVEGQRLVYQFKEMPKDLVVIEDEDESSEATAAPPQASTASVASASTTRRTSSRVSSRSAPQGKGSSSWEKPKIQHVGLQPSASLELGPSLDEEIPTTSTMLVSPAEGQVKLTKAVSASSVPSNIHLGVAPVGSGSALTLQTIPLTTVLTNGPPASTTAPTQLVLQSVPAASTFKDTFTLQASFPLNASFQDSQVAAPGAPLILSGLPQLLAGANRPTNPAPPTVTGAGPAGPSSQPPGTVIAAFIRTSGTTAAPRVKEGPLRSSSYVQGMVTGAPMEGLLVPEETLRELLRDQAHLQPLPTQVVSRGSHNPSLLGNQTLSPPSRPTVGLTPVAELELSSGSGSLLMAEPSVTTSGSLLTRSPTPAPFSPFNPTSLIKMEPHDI
HSF1, sequence (Q00613 whole entry): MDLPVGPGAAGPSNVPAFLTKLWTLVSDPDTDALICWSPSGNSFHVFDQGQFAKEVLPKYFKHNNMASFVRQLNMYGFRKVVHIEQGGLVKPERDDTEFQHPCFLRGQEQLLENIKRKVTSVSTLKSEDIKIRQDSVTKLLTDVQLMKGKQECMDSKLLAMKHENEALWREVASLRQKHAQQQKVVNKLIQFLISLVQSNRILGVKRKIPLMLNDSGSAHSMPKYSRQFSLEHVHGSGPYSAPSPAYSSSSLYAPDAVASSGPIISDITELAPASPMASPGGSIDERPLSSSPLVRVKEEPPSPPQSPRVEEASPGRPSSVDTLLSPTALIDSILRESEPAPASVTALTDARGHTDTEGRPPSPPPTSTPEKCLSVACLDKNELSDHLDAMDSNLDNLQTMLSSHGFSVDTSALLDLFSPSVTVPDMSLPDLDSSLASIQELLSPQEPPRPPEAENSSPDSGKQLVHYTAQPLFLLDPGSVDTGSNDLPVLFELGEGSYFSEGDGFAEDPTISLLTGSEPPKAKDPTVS
CRX, sequence (O43186 whole entry): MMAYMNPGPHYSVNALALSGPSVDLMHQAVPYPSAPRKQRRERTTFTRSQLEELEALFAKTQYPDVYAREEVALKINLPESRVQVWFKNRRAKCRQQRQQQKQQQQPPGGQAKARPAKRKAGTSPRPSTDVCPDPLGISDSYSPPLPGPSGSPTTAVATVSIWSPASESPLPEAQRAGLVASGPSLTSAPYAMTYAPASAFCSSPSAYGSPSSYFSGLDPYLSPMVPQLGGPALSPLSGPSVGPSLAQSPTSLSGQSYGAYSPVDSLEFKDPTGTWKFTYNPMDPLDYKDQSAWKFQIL
ETV1, sequence (P50549 whole entry): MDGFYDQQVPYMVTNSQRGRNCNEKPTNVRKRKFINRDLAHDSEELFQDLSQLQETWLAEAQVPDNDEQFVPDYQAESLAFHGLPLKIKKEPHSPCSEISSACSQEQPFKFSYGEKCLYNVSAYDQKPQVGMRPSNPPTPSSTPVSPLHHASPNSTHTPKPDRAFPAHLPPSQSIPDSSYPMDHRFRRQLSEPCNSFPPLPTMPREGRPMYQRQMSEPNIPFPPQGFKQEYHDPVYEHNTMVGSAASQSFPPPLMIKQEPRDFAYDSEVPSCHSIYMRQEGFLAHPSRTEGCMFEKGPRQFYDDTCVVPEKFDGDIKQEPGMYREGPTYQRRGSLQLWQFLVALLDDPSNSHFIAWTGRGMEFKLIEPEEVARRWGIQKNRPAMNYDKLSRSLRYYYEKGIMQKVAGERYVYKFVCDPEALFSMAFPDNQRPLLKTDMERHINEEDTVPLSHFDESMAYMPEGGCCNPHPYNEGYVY

With TCAAAA, the binding signal is 1.13 fold enrichment (6-mer frequency, TF over GST control) with FEV; 1.17 fold enrichment (6-mer frequency, TF over GST control) in the test with ETV5; 1.19 fold enrichment (6-mer frequency, TF over GST control) with HSF1; 1.24 fold enrichment (6-mer frequency, TF over GST control) with SPIC; 1.22 fold enrichment (6-mer frequency, TF over GST control) in the test with ELF4; 1.25 fold enrichment (6-mer frequency, TF over GST control) in the test with ELK4. In addition, the binding signal in the test with ETV2 was 1.23 fold enrichment (6-mer frequency, TF over GST control); in the test with ELF3, 1.39 fold enrichment (6-mer frequency, TF over GST control); with CRX, 1.28 fold enrichment (6-mer frequency, TF over GST control); in the test with ETV1, 1.23 fold enrichment (6-mer frequency, TF over GST control).
For the sequence TTAATA, the binding signal in the test with FEV is 1.19 fold enrichment (6-mer frequency, TF over GST control); in the test with ETV5, 1.15 fold enrichment (6-mer frequency, TF over GST control); with HSF1, 2.09 fold enrichment (6-mer frequency, TF over GST control); with SPIC it was 1.11 fold enrichment (6-mer frequency, TF over GST control); with ELF4 it was 1.23 fold enrichment (6-mer frequency, TF over GST control); in the test with ELK4 it was 1.08 fold enrichment (6-mer frequency, TF over GST control). Also, the binding signal with ETV2 is 1.25 fold enrichment (6-mer frequency, TF over GST control); with ELF3, 1.06 fold enrichment (6-mer frequency, TF over GST control); with CRX it was 3.19 fold enrichment (6-mer frequency, TF over GST control); in the test with ETV1 it was 1.09 fold enrichment (6-mer frequency, TF over GST control).
Turning to ATTCGC, the binding signal is 1.24 fold enrichment (6-mer frequency, TF over GST control) with FEV; 1.13 fold enrichment (6-mer frequency, TF over GST control) with ETV5; 1.47 fold enrichment (6-mer frequency, TF over GST control) with HSF1; 1.39 fold enrichment (6-mer frequency, TF over GST control) in the test with SPIC; 1.11 fold enrichment (6-mer frequency, TF over GST control) with ELF4; 1.1 fold enrichment (6-mer frequency, TF over GST control) with ELK4. The binding signal is 1.29 fold enrichment (6-mer frequency, TF over GST control) with ETV2; 1.27 fold enrichment (6-mer frequency, TF over GST control) with ELF3; 1.26 fold enrichment (6-mer frequency, TF over GST control) with CRX; 1.11 fold enrichment (6-mer frequency, TF over GST control) in the test with ETV1.
On to CCCGAT, for which the binding signal was 1.27 fold enrichment (6-mer frequency, TF over GST control) in the test with FEV; 1.2 fold enrichment (6-mer frequency, TF over GST control) with ETV5; 1.38 fold enrichment (6-mer frequency, TF over GST control) in the test with HSF1; 1.29 fold enrichment (6-mer frequency, TF over GST control) with SPIC; 1.23 fold enrichment (6-mer frequency, TF over GST control) with ELF4; 1.11 fold enrichment (6-mer frequency, TF over GST control) with ELK4. Moreover, the binding signal is 1.02 fold enrichment (6-mer frequency, TF over GST control) in the test with ETV2; 1.2 fold enrichment (6-mer frequency, TF over GST control) with ELF3; 1.37 fold enrichment (6-mer frequency, TF over GST control) in the test with CRX; 1.08 fold enrichment (6-mer frequency, TF over GST control) with ETV1.
As to CTCATG, the binding signal is 1.27 fold enrichment (6-mer frequency, TF over GST control) with FEV; 1.28 fold enrichment (6-mer frequency, TF over GST control) with ETV5; 1.04 fold enrichment (6-mer frequency, TF over GST control) with HSF1; 1.35 fold enrichment (6-mer frequency, TF over GST control) with SPIC; 1.19 fold enrichment (6-mer frequency, TF over GST control) with ELF4; 1.28 fold enrichment (6-mer frequency, TF over GST control) with ELK4. Further, the binding signal with ETV2 was 1.24 fold enrichment (6-mer frequency, TF over GST control); with ELF3, 1.2 fold enrichment (6-mer frequency, TF over GST control); with CRX it was 1.05 fold enrichment (6-mer frequency, TF over GST control); with ETV1, 1.29 fold enrichment (6-mer frequency, TF over GST control).
For AATAAG, the binding signal was 1.26 fold enrichment (6-mer frequency, TF over GST control) with FEV; 1.25 fold enrichment (6-mer frequency, TF over GST control) with ETV5; 1.52 fold enrichment (6-mer frequency, TF over GST control) in the test with HSF1; 1.3 fold enrichment (6-mer frequency, TF over GST control) with SPIC; 1.26 fold enrichment (6-mer frequency, TF over GST control) with ELF4; 1.2 fold enrichment (6-mer frequency, TF over GST control) with ELK4. Further, the binding signal in the test with ETV2 was 1.19 fold enrichment (6-mer frequency, TF over GST control); with ELF3 it was 1.29 fold enrichment (6-mer frequency, TF over GST control); with CRX, 1.98 fold enrichment (6-mer frequency, TF over GST control); with ETV1, 1.26 fold enrichment (6-mer frequency, TF over GST control).
Consider TATGTT, for which the binding signal in the test with FEV is 1.17 fold enrichment (6-mer frequency, TF over GST control); with ETV5 it was 1.15 fold enrichment (6-mer frequency, TF over GST control); with HSF1 it was 1.21 fold enrichment (6-mer frequency, TF over GST control); with SPIC, 1.06 fold enrichment (6-mer frequency, TF over GST control); with ELF4, 1.2 fold enrichment (6-mer frequency, TF over GST control); with ELK4 it was 1.29 fold enrichment (6-mer frequency, TF over GST control). The binding signal with ETV2 is 1.08 fold enrichment (6-mer frequency, TF over GST control); with ELF3, 1.1 fold enrichment (6-mer frequency, TF over GST control); with CRX it was 1.26 fold enrichment (6-mer frequency, TF over GST control); with ETV1 it was 1.1 fold enrichment (6-mer frequency, TF over GST control).
Turning to TACCTT, the binding signal was 1.34 fold enrichment (6-mer frequency, TF over GST control) with FEV; 1.4 fold enrichment (6-mer frequency, TF over GST control) with ETV5; 1.3 fold enrichment (6-mer frequency, TF over GST control) with HSF1; 1.3 fold enrichment (6-mer frequency, TF over GST control) with SPIC; 1.38 fold enrichment (6-mer frequency, TF over GST control) in the test with ELF4; 1.46 fold enrichment (6-mer frequency, TF over GST control) in the test with ELK4. Further, the binding signal in the test with ETV2 was 1.6 fold enrichment (6-mer frequency, TF over GST control); with ELF3, 1.31 fold enrichment (6-mer frequency, TF over GST control); with CRX, 1.55 fold enrichment (6-mer frequency, TF over GST control); with ETV1, 1.5 fold enrichment (6-mer frequency, TF over GST control).

Values taken from article PMC7862700, “An all-to-all approach to the identification of sequence-specific readers for epigenetic DNA modifications on cytosine”.
